Source: PubChem BioAssay (NCATS)
Values without a mark were called inactive. The source made the active and inactive calls. The rule behind the calls is not given here.

system: HIV-1 nucleocapsid protein NCp7 (binding to TG oligonucleotide); experiment: HIV Nucleocapsid (AID 346); details: HIV-1 NC / fluorescein-TGTGTGTG probe, fluorescence polarization;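 note: potency is for inhibitors that block NC binding and lower polarization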
How it was run: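 Reagents dispensed (10 nM TG4xF, 100 nM HIV-1 NC), plates spun, compounds pin-transferred, then incubated 1 hr at room temperature before FP imaging. Buffer: Hepes pH 7.5, 250mM NaCl, 1uM ZnCl2, 100 uM TCEP, 5 mM 2-mercaptoethanol.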
Potency is the fitted concentration of half-maximal effect.

Q: `O=c1c(-c2cccc(Cl)c2)nc2cncnc2n1Cc1ccccc1` was tested. Which Potency did it give?
A: > 20 µM

Q: Which Potency does the source give for `O=c1c(-c2ccccc2)nc2cnc(N3CCOCC3)nc2n1C1CC1` here?
A: > 20 µM

Q: How did the Potency turn out when `COc1ccc(NC(=O)N2CCCC3(CCN(C(=O)c4c(C)noc4C)CC3)C2)cc1` was run?
A: > 20 µM

Q: For `CC(C)CN1CCCC2(CCN(C(=O)c3cnccn3)CC2)C1`, which Potency is on record?
A: > 20 µM

Q: Which Potency does the source give for `N#CCCn1c(=O)c(-c2cccs2)nc2cnc(N3CCOCC3)nc21` here?
A: 4.26 µM (active)

Q: `O=C(c1cccc(F)c1)N1CCC2(CCCN(c3ccc(-c4ccccc4)cc3)C2)CC1` was tested. Which Potency did it give?
A: > 20 µM

Q: For `COc1ccc(Oc2ncc3nc(-c4ccc(F)cc4)c(=O)n(Cc4cccs4)c3n2)cc1`, which Potency is on record?
A: > 20 µM

Q: How did the Potency turn out when `Cc1cccc(CNc2ccnc(-c3ccc(N(C)C)cc3)n2)c1` was run?
A: > 20 µM

Q: Which Potency does the source give for `CN(Cc1ccco1)c1ncnc2ccc(-c3cccc(NS(C)(=O)=O)c3)cc12` here?
A: > 20 µM

Q: Which Potency does the source give for `CN(C)c1ccc(-c2nc(Nc3ccncc3)c3ccccc3n2)cc1` here?
A: > 20 µM

Q: With `CC(=O)N1CCC[C@@]2(CCN(c3ncccn3)C2)C1` as the compound, how does the Potency read?
A: > 20 µM

Q: Which Potency does the source give for `CC(=O)NCCNc1ncncc1-c1ccccc1C` here?
A: > 20 µM

Q: `CC(=O)NCCNc1ccnc(-c2ccccc2C)n1` was tested. Which Potency did it give?
A: > 20 µM

Q: `COc1ccc(C(=O)N2CCC3(CCCN(Cc4cc(C(F)(F)F)cc(C(F)(F)F)c4)C3)CC2)cc1` was tested. Which Potency did it give?
A: > 4 µM

Q: For `CC(C)CN1CC[C@@]2(CCCN(C(=O)c3csnn3)C2)C1`, which Potency is on record?
A: > 20 µM

Q: For `FC(F)(F)c1ccccc1-c1nccc(NCCN2CCOCC2)n1`, which Potency is on record?
A: > 20 µM

Q: With `Cc1noc(C)c1-c1cncnc1Nc1ccccc1` as the compound, how does the Potency read?
A: > 20 µM

Q: For `COc1ncc2nc(-c3ccc(F)cc3)c(=O)n(C)c2n1`, which Potency is on record?
A: > 20 µM

Q: Which Potency does the source give for `CN1CCN(c2ncc3nc(-c4cccc(C#N)c4)c(=O)n(CCC#N)c3n2)CC1` here?
A: > 20 µM

Q: `COCC(=O)N1CCC2(CCCN(C(=O)Nc3cccc(C#N)c3)C2)CC1` was tested. Which Potency did it give?
A: > 20 µM

Q: For `O=C(c1cccc(F)c1)N1CCC2(CC1)CCN(c1cccc(-c3ccccc3)c1)CC2`, which Potency is on record?
A: > 20 µM

Q: For `CCNc1ncc2nc(CCc3ccccc3)c(=O)n(C[C@H]3CCCO3)c2n1`, which Potency is on record?
A: > 20 µM

Q: How did the Potency turn out when `FC(F)(F)c1ccccc1-c1nc(NCc2cccnc2)c2ccccc2n1` was run?
A: > 20 µM

Q: For `Cc1nc2cnc(Oc3ccccc3)nc2n(-c2ccccc2)c1=O`, which Potency is on record?
A: > 20 µM

Q: With `O=c1c(-c2ccc(F)cc2)nc2cncnc2n1Cc1ccc(F)cc1` as the compound, how does the Potency read?
A: > 20 µM

Q: Which Potency does the source give for `O=c1c(-c2cc(F)cc(F)c2)nc2cncnc2n1-c1ccccc1` here?
A: > 20 µM

Q: `O=c1c(-c2ccccc2)nc2cncnc2n1Cc1ccc(F)cc1` was tested. Which Potency did it give?
A: > 20 µM

Q: With `CN(C)C(=O)c1ccc(-c2cncnc2NCCN2CCOCC2)cc1` as the compound, how does the Potency read?
A: > 20 µM

Q: How did the Potency turn out when `FC(F)(F)c1ccccc1-c1cncnc1NCCN1CCOCC1` was run?
A: > 20 µM

Q: How did the Potency turn out when `CS(=O)(=O)N1CCC2(CCCN(c3cccc(-c4ccccc4)c3)C2)CC1` was run?
A: > 20 µM

Q: For `CNc1nc(-c2ccc(N(C)C)cc2)nc2ccccc12`, which Potency is on record?
A: > 20 µM

Q: For `O=C(c1csnn1)N1CCC2(CCCN(c3ccccc3)C2)CC1`, which Potency is on record?
A: > 20 µM

Q: For `O=C(c1csnn1)N1CCC2(CC1)CCN(c1ccncc1)CC2`, which Potency is on record?
A: > 20 µM

Q: How did the Potency turn out when `COC(=O)N1CCC2(CCCN(C(=O)Nc3ccccc3)C2)CC1` was run?
A: > 20 µM

Q: For `COc1cccc(-c2ccc3ncnc(NCc4ccccc4)c3c2)c1`, which Potency is on record?
A: > 20 µM

Q: How did the Potency turn out when `CC(=O)NCCNc1ncnc2ccc(-c3c(C)noc3C)cc12` was run?
A: > 20 µM

Q: Which Potency does the source give for `Cc1noc(C)c1-c1nc(N2CCNCC2)c2ccccc2n1` here?
A: > 20 µM

Q: With `Cc1nc2cnc(Nc3ccccc3)nc2n(C[C@H]2CCCO2)c1=O` as the compound, how does the Potency read?
A: > 20 µM

Q: Which Potency does the source give for `COc1ccccc1CNc1ccnc(-c2ccccc2OC)n1` here?
A: > 20 µM

Q: Which Potency does the source give for `CN1CCN(c2ncc3nc(-c4cn(C)c5ccccc45)c(=O)n(CCc4ccccc4)c3n2)CC1` here?
A: > 4 µM
